Reference: PubChem BioAssay (EPA / NIEHS)
The source made the active and inactive calls. How the source made its calls: active means hit-call score of the fitted dose curve at least 0.9, where 1 is the maximum; inactive means score below 0.9.

Assays:
Conditions in all cases: mRNA level, 48 h; actives raise or lower the signal
[1] = read-out: JUN Transcription Factor, JUN (gene 3725); test: LTEA_HepaRG_JUN: Life Technologies and Expression Analysis (LTEA) Assay for JUN Transcription Factor using HepaRG (AID 2283513)
How it was run: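 Read-out is JUN transcript level by TaqMan qRT-PCR, normalized to ACTB, GAPDH and POLR2A, after 48 h chemical treatment of HepaRG cells. Concentration-response spanned eight half-log points up to 100 uM in 0.5% DMSO.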

[2] = read-out: Lipoprotein lipase (LPL), LPL (gene 4023); test: LTEA_HepaRG_LPL: Life Technologies and Expression Analysis (LTEA) Assay for Lipoprotein lipase (LPL) using HepaRG (AID 2283515)
How it was run: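 HepaRG, 48 h exposure, 8-pt half-log dilutions from 100 uM, 0.5% DMSO vehicle, duplicates; qRT-PCR (Fluidigm array) of LPL mRNA vs housekeeping genes; bidirectional curve fit relative to DMSO baseline.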

[3] = read-out: MicroRNA 122 (MIR122), gene 406906; test: LTEA_HepaRG_MIR122: Life Technologies and Expression Analysis (LTEA) Assay for MicroRNA 122 (MIR122) using HepaRG (AID 2283516); further: the transcript read is the microRNA miR-122
How it was run: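 Human liver HepaRG cultures receive test chemicals for 48 h at eight half-log concentrations from 100 uM. Expression is quantified by qRT-PCR with ACTB/GAPDH/POLR2A normalization and fitted bidirectionally against 0.5% DMSO.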

[4] = read-out: matrix metalloproteinase-10 (MMP10), MMP10 (gene 4319); test: LTEA_HepaRG_MMP10: Life Technologies and Expression Analysis (LTEA) Assay for matrix metalloproteinase-10 (MMP10) using HepaRG (AID 2283517)
How it was run: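 Transcript levels come from Fluidigm qRT-PCR normalized to three housekeeping genes, with curves fitted bidirectionally against 0.5% DMSO. Human HepaRG cells were dosed for 48 hours at concentrations up to 100 uM.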

MYC, MYC (gene 4609) = test: LTEA_HepaRG_MYC: Life Technologies and Expression Analysis (LTEA) Assay for MYC using HepaRG (AID 2283518)
How it was run: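 qRT-PCR read-out of MYC transcript (Fluidigm TaqMan, housekeeping-normalized) after 48 h chemical exposure of HepaRG cells; eight concentrations, top 100 uM, half-log steps. Bidirectional curve fitting against 0.5% DMSO vehicle baseline.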

[5] = read-out: matrix metalloproteinase-3 (MMP3), MMP3 (gene 4314); test: LTEA_HepaRG_MMP3: Life Technologies and Expression Analysis (LTEA) Assay for matrix metalloproteinase-3 (MMP3) using HepaRG (AID 2283519)
How it was run: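 qRT-PCR read-out of MMP3 mRNA (normalised to three housekeeping genes) in HepaRG liver cells after 48 h chemical exposure; 8-point half-log series, top 100 uM, 0.5% DMSO vehicle. Bidirectional curve fitting against DMSO baseline.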

[6] = read-out: Paternally Expressed 10 (PEG10), PEG10 (gene 23089); test: LTEA_HepaRG_PEG10: Life Technologies and Expression Analysis (LTEA) Assay for Paternally Expressed 10 (PEG10) using HepaRG (AID 2283520);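 on AC50: differentiated HepaRG human liver cells in serum-free induction medium with 0.5% DMSO; PEG10 transcript by qRT-PCR normalised to ACTB GAPDH and POLR2A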
How it was run: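 Human HepaRG cultures are dosed for 48 h across an eight-point half-log series starting at 100 uM, with 0.5% DMSO as vehicle and baseline. Gain or loss of PEG10 transcript is measured by qRT-PCR and fitted in both directions.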

[7] = read-out: Protein phosphatase 2A (PPP2R4), PTPA (gene 5524); test: LTEA_HepaRG_PPP2R4: Life Technologies and Expression Analysis (LTEA) Assay for Protein phosphatase 2A (PPP2R4) using HepaRG (AID 2283522)
How it was run: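 Cells were plated, cultured 48 h, switched to serum-free induction medium, then dosed for 48 h (8 points, max 100 uM, 0.5% DMSO). RNA was isolated and PPP2R4 expression measured by TaqMan qRT-PCR.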

[8] = read-out: Phosphatase and tensin (PTEN), PTEN (gene 5728); test: LTEA_HepaRG_PTEN: Life Technologies and Expression Analysis (LTEA) Assay for Phosphatase and tensin (PTEN) using HepaRG (AID 2283523)
How it was run: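 HepaRG, 48 h exposure, 8-pt half-log series from 100 uM top, 0.5% DMSO vehicle, duplicates. Readout: Fluidigm qRT-PCR of PTEN transcript; housekeeping normalization (ACTB, GAPDH, POLR2A). Gain or loss fitted relative to DMSO baseline.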

[9] = read-out: solute carrier (SLC22A1), SLC22A1 (gene 6580); test: LTEA_HepaRG_SLC22A1: Life Technologies and Expression Analysis (LTEA) Assay for solute carrier (SLC22A1) using HepaRG (AID 2283524);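 on AC50: differentiated human HepaRG liver cells in serum-free induction medium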
How it was run: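 qRT-PCR readout (TaqMan, Fluidigm arrays) of SLC22A1 transcript, normalized to three housekeeping genes; bidirectional curve fit relative to 0.5% DMSO vehicle. Differentiated human HepaRG cells, 48 h chemical exposure, top concentration 100 uM, half-log steps, eight points.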

[10] = read-out: Pyruvate Dehydrogenase Kinase 4 (PDK4), PDK4 (gene 5166); test: LTEA_HepaRG_PDK4: Life Technologies and Expression Analysis (LTEA) Assay for Pyruvate Dehydrogenase Kinase 4 (PDK4) using HepaRG (AID 2283525)
How it was run: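 HepaRG (human liver line), 48 h chemical exposure, 8-pt half-log CRC top 100 uM, 0.5% DMSO vehicle, duplicates. Readout: TaqMan qRT-PCR of PDK4 mRNA, housekeeping-normalized; gain/loss fit relative to DMSO baseline.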

[11] = read-out: NAD(P)H dehydrogenase [quinone] 1 (NQO1), NQO1 (gene 1728); test: LTEA_HepaRG_NQO1: Life Technologies and Expression Analysis (LTEA) Assay for NAD(P)H dehydrogenase [quinone] 1 (NQO1) using HepaRG (AID 2283526)
How it was run: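 Transcript induction or suppression is quantified by qRT-PCR in human HepaRG liver cells dosed for 48 hours. Eight half-log concentrations topping at 100 uM are used, with 0.5% DMSO as vehicle and baseline.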

[12] = read-out: Nuclear factor erythroid 2-related factor 2 (Homo sapiens) (UniProt Q16236); test: LTEA_HepaRG_NFE2L2: Life Technologies and Expression Analysis (LTEA) Assay for Nuclear factor erythroid 2-related factor 2 (NFE2L2) Transcription Factor using HepaRG (AID 2283527)
How it was run: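 HepaRG, 48 h dosing, 8-pt half-log series from 100 uM in 0.5% DMSO, duplicates. Read-out: NFE2L2 mRNA by qRT-PCR (ACTB/GAPDH/POLR2A normalization). Bidirectional curve fit vs DMSO baseline.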

[13] = read-out: succinate dehydrogenase complex iron sulfur subunit B (SDHB), SDHB (gene 6390); test: LTEA_HepaRG_SDHB: Life Technologies and Expression Analysis (LTEA) Assay for succinate dehydrogenase complex iron sulfur subunit B (SDHB) using HepaRG (AID 2283528)
How it was run: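 Readout is SDHB transcript level by qRT-PCR, normalised to three housekeeping genes and fitted bidirectionally against 0.5% DMSO vehicle. Human HepaRG cells were treated for 48 h at up to 100 uM.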

[14] = read-out: Signal transducer and activator of transcription 3 (Homo sapiens) (UniProt P40763); test: LTEA_HepaRG_STAT3: Life Technologies and Expression Analysis (LTEA) Assay for Signal transducer and activator of transcription (STAT3) using HepaRG (AID 2283529)
How it was run: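 HepaRG, 48 h exposure, 8-pt half-log series (top 100 uM), 0.5% DMSO vehicle, duplicates. Readout: STAT3 transcript by Fluidigm qRT-PCR, housekeeping-normalized; bidirectional fit vs DMSO baseline.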

[15] = read-out: solute carrier (SLCO1B1), SLCO1B1 (gene 10599); test: LTEA_HepaRG_SLCO1B1: Life Technologies and Expression Analysis (LTEA) Assay for solute carrier (SLCO1B1) using HepaRG (AID 2283530)
How it was run: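 SLCO1B1 transcript read by qRT-PCR (Fluidigm arrays), normalized to three housekeeping genes, after 48 h chemical exposure of HepaRG cells; bidirectional concentration-response fitting versus 0.5% DMSO baseline. Eight-point half-log series, maximum 100 uM.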

[16] = read-out: sulfotransferase 2A1 (SULT2A1), SULT2A1 (gene 6822); test: LTEA_HepaRG_SULT2A1: Life Technologies and Expression Analysis (LTEA) Assay for sulfotransferase 2A1 (SULT2A1) using HepaRG (AID 2283531)
How it was run: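 HepaRG, 48 h chemical exposure, 8-pt half-log curve from 100 uM in 0.5% DMSO, duplicates. Readout: TaqMan qRT-PCR of SULT2A1 mRNA, housekeeping-normalized. Bidirectional fit vs DMSO baseline.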

[17] = read-out: Transforming Growth Factor (TGFA), TGFA (gene 7039); test: LTEA_HepaRG_TGFA: Life Technologies and Expression Analysis (LTEA) Assay for Transforming Growth Factor (TGFA) using HepaRG (AID 2283532)
How it was run: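 qRT-PCR read-out of TGFA transcript, normalized to three housekeeping genes, fitted bidirectionally against 0.5% DMSO baseline. Human HepaRG cultures received chemicals for 48 h at eight half-log concentrations, top 100 uM.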

Measured: AC50

Chain of Nuclear factor erythroid 2-related factor 2 (Homo sapiens) (Q16236 whole entry, looked up): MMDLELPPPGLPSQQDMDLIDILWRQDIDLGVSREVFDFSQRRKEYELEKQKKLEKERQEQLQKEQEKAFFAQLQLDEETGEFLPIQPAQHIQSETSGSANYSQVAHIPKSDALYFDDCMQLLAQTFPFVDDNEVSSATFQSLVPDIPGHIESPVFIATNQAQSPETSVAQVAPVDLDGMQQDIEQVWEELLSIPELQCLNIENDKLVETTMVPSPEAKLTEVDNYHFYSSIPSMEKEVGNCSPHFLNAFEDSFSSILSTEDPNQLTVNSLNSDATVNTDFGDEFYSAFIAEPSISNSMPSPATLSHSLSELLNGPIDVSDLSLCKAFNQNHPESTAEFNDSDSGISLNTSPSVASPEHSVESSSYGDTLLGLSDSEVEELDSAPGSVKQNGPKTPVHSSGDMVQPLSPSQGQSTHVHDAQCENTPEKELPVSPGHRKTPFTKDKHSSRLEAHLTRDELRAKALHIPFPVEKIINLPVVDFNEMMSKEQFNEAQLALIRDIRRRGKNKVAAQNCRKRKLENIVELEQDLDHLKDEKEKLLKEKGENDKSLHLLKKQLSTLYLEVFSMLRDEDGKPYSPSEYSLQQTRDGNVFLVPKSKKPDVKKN
Chain of Signal transducer and activator of transcription 3 (Homo sapiens) (P40763 whole entry, looked up): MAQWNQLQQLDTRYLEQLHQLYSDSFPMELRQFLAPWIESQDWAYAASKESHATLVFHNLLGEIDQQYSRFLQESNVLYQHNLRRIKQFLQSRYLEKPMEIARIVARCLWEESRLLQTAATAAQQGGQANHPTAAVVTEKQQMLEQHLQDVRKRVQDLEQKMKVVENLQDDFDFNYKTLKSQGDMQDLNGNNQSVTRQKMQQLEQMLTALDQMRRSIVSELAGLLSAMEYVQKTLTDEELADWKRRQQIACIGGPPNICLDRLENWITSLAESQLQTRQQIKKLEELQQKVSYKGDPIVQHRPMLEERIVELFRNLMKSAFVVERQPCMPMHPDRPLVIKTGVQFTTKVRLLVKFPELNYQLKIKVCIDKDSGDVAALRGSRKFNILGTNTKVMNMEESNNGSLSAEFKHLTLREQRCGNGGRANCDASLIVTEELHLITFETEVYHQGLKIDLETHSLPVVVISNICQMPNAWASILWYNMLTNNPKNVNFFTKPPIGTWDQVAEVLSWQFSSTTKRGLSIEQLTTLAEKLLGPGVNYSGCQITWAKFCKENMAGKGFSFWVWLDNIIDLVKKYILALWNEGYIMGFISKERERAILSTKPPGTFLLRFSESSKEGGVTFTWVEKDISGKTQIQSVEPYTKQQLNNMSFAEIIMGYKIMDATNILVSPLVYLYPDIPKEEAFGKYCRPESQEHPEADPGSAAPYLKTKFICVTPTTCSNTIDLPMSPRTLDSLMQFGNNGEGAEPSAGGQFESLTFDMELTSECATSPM

COc1ccc(-n2nc(C(F)F)cc2-c2ccc(S(C)=O)cc2)cc1 (stereo unspecified)
active: [2] 31.1 µM
inactive: [1] | [3] | [4] | MYC, MYC (gene 4609) | [5] | [6] | [7] | [8] | [9] | [10] | [11] | [12] | [13] | [14] | [15] | [16] | [17]

COc1ccc2sc(C(=O)Nc3nnn[nH]3)c(OC(C)C)c2c1
active: [2] 12.7 µM | [3] 80.2 µM | MYC, MYC (gene 4609) 38 µM | [5] 27.1 µM | [6] 35.8 µM | [9] 97.4 µM | [10] 32.5 µM | [12] 27.6 µM | [15] 81.7 µM | [16] 78.4 µM | [17] 34 µM
inactive: [1] | [4] | [7] | [8] | [11] | [13] | [14]

COCCOc1cc2cc(C(=O)NC3CCN(C(C)C)CC3)n(CC(=O)Nc3ccc(Cl)cn3)c2cn1
inactive: [1] | [4] | MYC, MYC (gene 4609) | [5] | [7] | [11] | [12] | [13] | [14] | [16] | [17]
active: [2] 8.93 µM | [3] 45 µM | [6] 45 µM | [8] 45 µM | [9] 62.1 µM | [10] 37.4 µM | [15] 56.5 µM

O=C(CCCCCCCCc1cccnc1)N1CCC(C=C(c2ccccc2)c2ccccc2)CC1
inactive: [8] | [13] | [14]
active: [1] 28.5 µM | [2] 12.8 µM | [3] 26.5 µM | [4] 31.8 µM | MYC, MYC (gene 4609) 27.4 µM | [5] 86.8 µM | [6] 50 µM | [7] 11.7 µM | [9] 24.4 µM | [10] 89.4 µM | [11] 80 µM | [12] 24.9 µM | [15] 50 µM | [16] 30.6 µM | [17] 27 µM

CN(C)c1ccc(Cc2ccc(N(C)C)cc2)cc1
active: [3] 50 µM | [5] 50 µM | [6] 37.3 µM
inactive: [1] | [2] | [4] | MYC, MYC (gene 4609) | [7] | [8] | [9] | [10] | [11] | [12] | [13] | [14] | [15] | [16] | [17]

NC(=O)NO
inactive: [1] | [2] | [3] | [4] | MYC, MYC (gene 4609) | [5] | [6] | [7] | [8] | [9] | [10] | [11] | [12] | [13] | [14] | [15] | [16] | [17]

CCOC(=O)c1ccc(C2CCC(NC[C@H](O)COc3ccc(O)c(NS(C)(=O)=O)c3)CC2)cc1 (stereo partly specified)
inactive: [1] | [2] | [3] | [4] | MYC, MYC (gene 4609) | [5] | [6] | [7] | [8] | [9] | [10] | [11] | [12] | [13] | [14] | [15] | [16] | [17]
